Tests used:
Experiment in all cases: log2 ratio of Biotin-Ahx-Ub-VS probe labelling (fragment/DMSO); higher = less target engagement (more negative = stronger competition), active = hit call of the paper (q ≤ 0.05, log2 ratio ≤ -1)
Conditions in all cases: compound concentration: 200 uM; treatment time: 3 h
USP19 = molecular target: T1, USP19 (UniProt O94966)
T1 sequence (whole entry): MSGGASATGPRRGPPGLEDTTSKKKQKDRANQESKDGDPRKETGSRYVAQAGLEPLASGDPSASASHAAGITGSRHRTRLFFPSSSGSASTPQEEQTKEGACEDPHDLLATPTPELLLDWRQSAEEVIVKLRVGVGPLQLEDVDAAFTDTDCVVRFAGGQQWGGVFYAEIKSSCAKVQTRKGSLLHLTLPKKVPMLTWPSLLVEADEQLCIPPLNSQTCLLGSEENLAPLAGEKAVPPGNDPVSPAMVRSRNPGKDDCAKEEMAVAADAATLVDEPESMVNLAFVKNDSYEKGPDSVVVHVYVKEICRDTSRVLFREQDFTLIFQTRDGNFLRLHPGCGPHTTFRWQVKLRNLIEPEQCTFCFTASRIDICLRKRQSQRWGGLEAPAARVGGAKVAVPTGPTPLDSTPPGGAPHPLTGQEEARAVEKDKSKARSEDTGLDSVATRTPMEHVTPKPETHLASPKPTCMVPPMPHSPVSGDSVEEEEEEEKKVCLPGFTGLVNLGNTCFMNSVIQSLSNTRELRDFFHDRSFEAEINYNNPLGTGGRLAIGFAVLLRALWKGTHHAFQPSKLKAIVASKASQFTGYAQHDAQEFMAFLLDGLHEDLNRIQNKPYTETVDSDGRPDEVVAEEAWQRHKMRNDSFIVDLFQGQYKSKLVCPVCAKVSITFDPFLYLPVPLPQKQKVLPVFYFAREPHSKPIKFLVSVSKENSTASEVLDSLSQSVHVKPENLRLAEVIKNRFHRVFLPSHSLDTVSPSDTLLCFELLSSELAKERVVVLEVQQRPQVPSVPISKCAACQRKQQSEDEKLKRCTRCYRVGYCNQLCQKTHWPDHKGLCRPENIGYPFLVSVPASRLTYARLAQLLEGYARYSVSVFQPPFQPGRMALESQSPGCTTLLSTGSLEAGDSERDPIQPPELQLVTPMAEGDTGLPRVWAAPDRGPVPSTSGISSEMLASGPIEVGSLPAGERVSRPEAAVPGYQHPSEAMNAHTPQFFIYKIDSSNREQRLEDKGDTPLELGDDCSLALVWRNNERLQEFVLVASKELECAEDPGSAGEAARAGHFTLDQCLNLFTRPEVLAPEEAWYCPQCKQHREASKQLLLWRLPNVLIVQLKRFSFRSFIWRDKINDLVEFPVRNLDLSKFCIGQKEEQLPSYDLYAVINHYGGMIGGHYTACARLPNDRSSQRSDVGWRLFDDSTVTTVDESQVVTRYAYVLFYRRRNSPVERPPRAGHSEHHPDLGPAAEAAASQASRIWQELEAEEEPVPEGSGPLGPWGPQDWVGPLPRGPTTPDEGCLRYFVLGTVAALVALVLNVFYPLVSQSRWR
How it was run: (§1)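 HEK293T lysate (495 µg per sample, in Tris/CHAPS/IGEPAL buffer with protease inhibitors) was exposed in triplicate for 3 h to fragment at 200 µM or to vehicle, then to Biotin-Ahx-Ub-VS at 0.5 µM final for 1 h. Labelled DUBs were enriched on NeutrAvidin, digested with LysC and trypsin, and analysed by diaPASEF LC-MS/MS. Spectronaut label-free quantities were normalised to the global median, and values are average log2 ratios of fragment over vehicle from an unpaired t-test. Only proteins with ≥2 unique peptides were used.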

USP22 = molecular target: T2, USP22 (UniProt Q9UPT9)
T2 sequence (whole entry): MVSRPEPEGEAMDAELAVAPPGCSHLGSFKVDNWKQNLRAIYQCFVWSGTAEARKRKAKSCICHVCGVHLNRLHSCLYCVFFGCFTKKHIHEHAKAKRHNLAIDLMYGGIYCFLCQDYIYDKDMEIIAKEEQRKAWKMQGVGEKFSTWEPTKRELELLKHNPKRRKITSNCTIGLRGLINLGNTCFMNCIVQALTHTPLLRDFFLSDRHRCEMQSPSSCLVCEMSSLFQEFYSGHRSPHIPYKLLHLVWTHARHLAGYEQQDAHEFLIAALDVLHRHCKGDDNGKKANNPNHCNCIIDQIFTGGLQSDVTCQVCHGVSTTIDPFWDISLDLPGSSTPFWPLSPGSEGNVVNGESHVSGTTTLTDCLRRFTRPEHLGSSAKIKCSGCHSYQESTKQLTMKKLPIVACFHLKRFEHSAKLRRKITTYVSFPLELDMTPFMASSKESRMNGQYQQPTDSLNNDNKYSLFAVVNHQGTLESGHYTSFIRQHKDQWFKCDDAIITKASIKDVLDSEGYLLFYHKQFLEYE
How it was run: as §1

USP24 = USP24 (UniProt Q9UPU5)
How it was run: as §1

USP25 = molecular target: T3, USP25 (UniProt Q9UHP3)
T3 sequence (whole entry): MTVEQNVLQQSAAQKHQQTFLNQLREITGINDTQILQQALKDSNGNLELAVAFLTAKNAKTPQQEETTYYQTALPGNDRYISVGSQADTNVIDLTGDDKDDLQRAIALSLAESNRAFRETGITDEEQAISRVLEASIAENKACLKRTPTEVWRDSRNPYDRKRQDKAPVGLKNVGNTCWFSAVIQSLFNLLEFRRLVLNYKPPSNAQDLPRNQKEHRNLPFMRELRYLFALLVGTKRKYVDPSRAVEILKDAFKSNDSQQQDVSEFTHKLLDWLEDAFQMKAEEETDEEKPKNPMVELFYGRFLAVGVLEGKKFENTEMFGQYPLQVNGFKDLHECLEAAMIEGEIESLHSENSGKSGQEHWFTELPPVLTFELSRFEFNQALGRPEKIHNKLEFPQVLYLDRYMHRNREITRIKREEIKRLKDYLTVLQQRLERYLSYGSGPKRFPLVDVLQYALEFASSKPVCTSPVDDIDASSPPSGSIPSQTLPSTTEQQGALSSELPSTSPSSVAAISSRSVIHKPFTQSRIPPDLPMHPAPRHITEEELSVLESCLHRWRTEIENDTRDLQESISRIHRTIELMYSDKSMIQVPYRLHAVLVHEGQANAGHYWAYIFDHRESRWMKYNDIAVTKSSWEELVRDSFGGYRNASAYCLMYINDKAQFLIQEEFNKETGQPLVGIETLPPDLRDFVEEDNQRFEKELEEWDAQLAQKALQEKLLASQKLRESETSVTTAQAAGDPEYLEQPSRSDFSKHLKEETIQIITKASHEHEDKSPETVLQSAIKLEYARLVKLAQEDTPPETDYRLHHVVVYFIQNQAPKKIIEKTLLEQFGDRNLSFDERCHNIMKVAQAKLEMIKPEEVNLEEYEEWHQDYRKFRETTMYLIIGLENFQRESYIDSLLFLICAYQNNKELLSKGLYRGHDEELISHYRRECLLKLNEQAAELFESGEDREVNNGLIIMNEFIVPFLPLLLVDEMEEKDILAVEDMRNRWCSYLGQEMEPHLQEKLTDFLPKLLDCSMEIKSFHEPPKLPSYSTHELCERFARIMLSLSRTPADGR
How it was run: as §1

USP28 = molecular target: T4, USP28 (UniProt Q96RU2)
T4 sequence (whole entry): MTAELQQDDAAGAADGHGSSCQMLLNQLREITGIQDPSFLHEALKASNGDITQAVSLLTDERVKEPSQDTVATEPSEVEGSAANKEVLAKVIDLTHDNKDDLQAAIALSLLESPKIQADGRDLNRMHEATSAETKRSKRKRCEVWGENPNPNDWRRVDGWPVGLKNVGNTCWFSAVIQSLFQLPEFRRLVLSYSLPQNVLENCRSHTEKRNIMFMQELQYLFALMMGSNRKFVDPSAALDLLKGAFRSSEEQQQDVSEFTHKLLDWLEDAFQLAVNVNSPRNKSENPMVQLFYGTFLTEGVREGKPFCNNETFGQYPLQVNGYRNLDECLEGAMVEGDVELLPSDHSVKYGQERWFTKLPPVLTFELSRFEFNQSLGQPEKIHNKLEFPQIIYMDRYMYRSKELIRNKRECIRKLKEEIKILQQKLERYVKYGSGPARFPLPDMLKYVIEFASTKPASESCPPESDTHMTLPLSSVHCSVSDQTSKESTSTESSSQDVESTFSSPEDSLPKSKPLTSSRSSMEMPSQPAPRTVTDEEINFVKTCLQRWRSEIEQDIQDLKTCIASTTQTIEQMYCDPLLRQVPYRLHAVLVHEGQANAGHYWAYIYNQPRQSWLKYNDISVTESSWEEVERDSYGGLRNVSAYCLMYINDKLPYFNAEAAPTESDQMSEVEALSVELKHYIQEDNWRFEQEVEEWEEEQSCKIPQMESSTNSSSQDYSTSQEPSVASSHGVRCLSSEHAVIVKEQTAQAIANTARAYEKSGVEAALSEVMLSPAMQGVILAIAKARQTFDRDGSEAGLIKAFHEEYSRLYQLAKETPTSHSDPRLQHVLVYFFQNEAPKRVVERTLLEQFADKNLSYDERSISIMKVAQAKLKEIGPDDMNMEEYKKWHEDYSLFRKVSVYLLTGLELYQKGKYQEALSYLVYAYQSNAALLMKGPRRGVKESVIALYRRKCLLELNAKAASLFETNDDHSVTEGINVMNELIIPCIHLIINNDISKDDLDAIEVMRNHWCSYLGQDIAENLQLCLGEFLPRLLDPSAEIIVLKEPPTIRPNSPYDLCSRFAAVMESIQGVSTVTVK
How it was run: as §1

Measured: log2 ratio of Biotin-Ahx-Ub-VS probe labelling

Sequence of USP24 (Q9UPU5 whole entry): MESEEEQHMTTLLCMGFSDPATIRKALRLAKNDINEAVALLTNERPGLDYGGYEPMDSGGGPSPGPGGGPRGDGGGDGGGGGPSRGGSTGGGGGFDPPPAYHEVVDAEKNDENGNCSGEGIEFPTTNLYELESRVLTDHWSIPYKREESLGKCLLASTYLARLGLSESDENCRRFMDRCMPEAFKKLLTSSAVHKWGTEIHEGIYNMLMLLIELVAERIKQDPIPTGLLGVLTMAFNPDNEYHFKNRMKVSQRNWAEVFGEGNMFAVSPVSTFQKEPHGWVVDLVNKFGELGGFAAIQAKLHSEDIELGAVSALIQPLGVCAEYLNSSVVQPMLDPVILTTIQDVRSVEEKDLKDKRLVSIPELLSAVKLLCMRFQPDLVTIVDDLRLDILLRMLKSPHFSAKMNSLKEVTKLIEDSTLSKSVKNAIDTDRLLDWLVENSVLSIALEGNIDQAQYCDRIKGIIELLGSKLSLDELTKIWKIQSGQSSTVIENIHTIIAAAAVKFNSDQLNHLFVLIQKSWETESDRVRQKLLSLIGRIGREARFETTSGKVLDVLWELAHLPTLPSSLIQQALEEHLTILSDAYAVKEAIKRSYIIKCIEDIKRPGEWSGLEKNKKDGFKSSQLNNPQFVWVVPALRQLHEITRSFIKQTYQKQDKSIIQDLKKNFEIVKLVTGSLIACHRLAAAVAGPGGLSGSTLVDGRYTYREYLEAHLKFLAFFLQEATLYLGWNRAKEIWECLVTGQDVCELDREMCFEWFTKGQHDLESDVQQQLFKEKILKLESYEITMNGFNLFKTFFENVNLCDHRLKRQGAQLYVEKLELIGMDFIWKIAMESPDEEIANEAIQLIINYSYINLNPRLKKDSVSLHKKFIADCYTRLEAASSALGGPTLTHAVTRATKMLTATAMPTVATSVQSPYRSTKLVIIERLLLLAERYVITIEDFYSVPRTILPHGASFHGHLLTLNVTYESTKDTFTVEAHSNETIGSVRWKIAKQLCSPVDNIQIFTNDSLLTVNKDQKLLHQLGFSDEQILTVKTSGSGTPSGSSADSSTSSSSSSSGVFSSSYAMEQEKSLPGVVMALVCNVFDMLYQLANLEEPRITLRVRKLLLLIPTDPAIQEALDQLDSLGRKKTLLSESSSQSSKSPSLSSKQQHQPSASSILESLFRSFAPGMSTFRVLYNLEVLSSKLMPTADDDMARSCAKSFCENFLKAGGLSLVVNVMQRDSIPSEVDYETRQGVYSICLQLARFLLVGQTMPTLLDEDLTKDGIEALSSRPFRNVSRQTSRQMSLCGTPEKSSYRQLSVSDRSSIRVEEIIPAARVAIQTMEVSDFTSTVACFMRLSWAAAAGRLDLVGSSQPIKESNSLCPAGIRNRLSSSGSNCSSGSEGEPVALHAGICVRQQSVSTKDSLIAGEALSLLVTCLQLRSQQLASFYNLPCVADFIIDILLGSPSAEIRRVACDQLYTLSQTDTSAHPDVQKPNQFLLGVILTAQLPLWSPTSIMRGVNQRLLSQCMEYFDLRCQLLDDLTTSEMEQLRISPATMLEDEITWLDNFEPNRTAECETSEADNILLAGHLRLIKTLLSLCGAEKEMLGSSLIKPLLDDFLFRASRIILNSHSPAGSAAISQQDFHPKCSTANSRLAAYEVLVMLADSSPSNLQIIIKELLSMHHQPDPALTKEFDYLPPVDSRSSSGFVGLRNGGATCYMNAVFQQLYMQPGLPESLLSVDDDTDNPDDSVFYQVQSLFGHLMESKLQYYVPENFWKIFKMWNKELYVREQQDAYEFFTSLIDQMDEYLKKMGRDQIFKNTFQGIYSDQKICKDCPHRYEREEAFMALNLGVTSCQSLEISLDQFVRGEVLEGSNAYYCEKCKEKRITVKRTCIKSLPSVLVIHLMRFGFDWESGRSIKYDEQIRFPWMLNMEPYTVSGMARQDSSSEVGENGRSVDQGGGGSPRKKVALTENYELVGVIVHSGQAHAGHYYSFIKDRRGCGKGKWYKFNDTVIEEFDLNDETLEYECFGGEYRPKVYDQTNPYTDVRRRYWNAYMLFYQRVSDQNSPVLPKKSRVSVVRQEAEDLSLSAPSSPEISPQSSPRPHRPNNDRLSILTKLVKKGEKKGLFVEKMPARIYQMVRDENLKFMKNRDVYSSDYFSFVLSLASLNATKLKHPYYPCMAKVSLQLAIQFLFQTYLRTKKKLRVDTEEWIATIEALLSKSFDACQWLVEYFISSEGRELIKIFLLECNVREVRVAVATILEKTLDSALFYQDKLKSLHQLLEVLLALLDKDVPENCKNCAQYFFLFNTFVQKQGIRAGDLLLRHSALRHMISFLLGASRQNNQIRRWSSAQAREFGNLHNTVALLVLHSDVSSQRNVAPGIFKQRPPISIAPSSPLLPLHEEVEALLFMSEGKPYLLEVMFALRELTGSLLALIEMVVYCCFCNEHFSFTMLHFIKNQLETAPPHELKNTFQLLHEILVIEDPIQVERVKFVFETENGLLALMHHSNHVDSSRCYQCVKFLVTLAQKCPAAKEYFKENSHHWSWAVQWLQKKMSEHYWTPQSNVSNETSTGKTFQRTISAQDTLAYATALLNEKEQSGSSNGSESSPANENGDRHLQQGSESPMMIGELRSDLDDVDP

C[C@H]1CN(C(=O)CCl)CCN1C(=O)c1cnn(C)c1.Cl
inactive: USP19 -0.18 | USP22 -0.177 | USP24 -0.132 | USP25 -0.0187 | USP28 -0.325

From the supplement of paper PMC11732987, “Enantioselective OTUD7B fragment discovery through chemoproteomics screening and high-throughput optimisation” (Communications Chemistry, 2025)
